Assay results published in PubChem BioAssay (EPA / NIEHS).
Records with an inconclusive call do not appear. The source made the active and inactive calls. Rule for the calls, unless noted: active = hit-call score of the fitted dose curve at least 0.9, where 1 is the maximum; inactive = score below 0.9.

Legend:
[1] = CCTE_Mundy_HCI_Cortical_Synap_Neur_Matur_SynapseCount: CCTE's Synaptogenesis and Neurite Maturation Assay in rat cortical cells for Synapse Count, Mundy Lab (AID 2284218)
How it was run: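 Endpoint: synapses/neuron by HCI (synaptophysin puncta on MAP2-labelled neurites, Hoechst nuclei). Rat primary cortical cells, AraC DIV 5, dosed DIV 7, fixed DIV 12; DMSO negative control.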

[2] = CCTE_Mundy_HCI_Cortical_Synap_Neur_Matur_NeuriteCount: CCTE's Synaptogenesis and Neurite Maturation Assay in rat cortical cells for Neurite Count, Mundy Lab (AID 2284222)
How it was run: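 Rat primary cortical cells; AraC added at DIV 5, chemicals dosed with media change at DIV 7 through DIV 12. MAP2/synaptophysin/Hoechst immunostaining, high-content imaging of neurite number; fitted relative to DMSO.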

[3] = CCTE_Mundy_HCI_Cortical_Synap_Neur_Matur_CellBodySpotCount: CCTE's Synaptogenesis and Neurite Maturation Assay in rat cortical cells for Cell Body Spot Count, Mundy Lab (AID 2284223)
How it was run: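 Primary rat cortical cultures, AraC added at DIV 5; dosed DIV 7 through DIV 12 […]. Fixed, stained for MAP2 and synaptophysin with Hoechst; cell body-associated synaptophysin puncta per neuron counted by high-content imaging, loss vs DMSO.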

[4] = CCTE_Mundy_HCI_hNP1_Pro_ResponderAvgInten: CCTE's Proliferation Assay in human neuroprogenitor cells, Mundy Lab (AID 2284224; active = hit-call score of the fitted dose curve at least 0.9, where 1 is the maximum)
How it was run: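 Proliferation was scored as BrdU labelling intensity in human neural progenitors derived from WA09 embryonic cells, measured 26.25 hours after chemical dosing. Activity was fitted relative to DMSO.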

[5] = CCTE_Mundy_HCI_Cortical_NOG_NeuronCount: CCTE's Neurite Outgrowth Assay in rat cortical cells for Neuron Count, Mundy Lab (AID 2284236; active = hit-call score of the fitted dose curve at least 0.9, where 1 is the maximum;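 note: neurons counted by imaging betaIII-tubulin and Hoechst stained cortical cells; cells exposed to compound for about 48 hours before fixation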)
How it was run: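 Read-out: neuron number by high-content imaging of betaIII-tubulin (Alexa Fluor-488) and Hoechst-labelled rat primary cortical cells.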

[6] = CCTE_Mundy_HCI_Cortical_NOG_BPCount: CCTE's Neurite Outgrowth Assay in rat cortical cells for Branch Point Count, Mundy Lab (AID 2284237);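 note: branch points counted about two days after chemical exposure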
How it was run: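 Measured 50.33 h after dosing, this morphology endpoint uses rat primary cortical cultures labelled for betaIII-tubulin. Branch points are quantified by high-content imaging, with DMSO as negative control and baseline.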

[7] = CCTE_Mundy_HCI_hNP1_Casp3_7: CCTE's Caspase-Glo 3/7 Assay in human neuroprogenitor cells for Apoptosis, Mundy Lab (AID 2284240)
How it was run: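 Apoptosis is scored by activated caspase-3/7 luminescence in WA09-derived neural progenitor cells, measured 26.5 h after chemical dosing. Values represent gain of signal relative to DMSO vehicle.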

[8] = CCTE_Mundy_HCI_hNP1_CellTiter: CCTE's Cell Titer-Glo 2 Assay in human neuroprogenitor cells for Viability, Mundy Lab (AID 2284241; active = hit-call score of the fitted dose curve at least 0.9, where 1 is the maximum;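 note: a hit is a drop in ATP luminescence versus DMSO meaning reduced viability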)
How it was run: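 Human neural progenitor cells (hNP1, WA09-derived) were plated on poly-L-ornithine/laminin and grown 40 to 44 hours at 37 °C, 5% CO2 before chemical addition. Twenty-four hours later, ATP was measured by CellTiter-Glo luminescence; loss of signal versus DMSO indicates reduced viability.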

[9] = CCTE_Mundy_HCI_Cortical_Synap_Neur_Matur_NeuronCount: CCTE's Synaptogenesis and Neurite Maturation Assay in rat cortical cells for Neuron Count, Mundy Lab (AID 2284242; active = hit-call score of the fitted dose curve at least 0.9, where 1 is the maximum;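 note: hits reduce neuron count versus DMSO baseline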)
How it was run: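 Measured at DIV 12: fluorescently labelled neurons (Hoechst nuclei, MAP2) in rat primary cortical cultures, counted by high-content imaging. AraC suppressed glia from DIV 5; DMSO served as negative control.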

[10] = IUF_NPC2c_oligodendrocyte_migration_120hr: Leibniz Research Institute for Environmental Medicine (IUF) 120-hour Neural Progenitor Cell Migration Assay for Oligodendrocyte Migration (NPC2c) (AID 2284297);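 note: O4-positive oligodendrocyte migration distance divided by radial glia migration distance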
How it was run: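 Human fetal neural progenitor spheres (0.3 mm) are plated on poly-D-lysine/laminin in N2 differentiation medium and exposed for 120 h, with half-medium renewal at day 3. Oligodendrocyte (O4+) migration distance comes from ICC imaging, normalised to radial glia migration.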

[11] = IUF_NPC2a_radial_glia_migration_120hr: Leibniz Research Institute for Environmental Medicine (IUF) 120-hour Neural Progenitor Cell Migration Assay for Radial Glia Migration (NPC2a) (AID 2284298)
How it was run: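 Human fetal-cortex neural progenitor spheres (0.3 mm) plated on poly-D-lysine/laminin in N2 differentiation medium, exposed 120 h at 37C with half-medium renewal at day 3. Radial glia migration distance (um) measured from Hoechst-stained nuclei images; DMSO baseline.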

[12] = IUF_NPC2a_radial_glia_migration_72hr: Leibniz Research Institute for Environmental Medicine (IUF) 72-hour Neural Progenitor Cell Migration Assay for Radial Glia Migration (NPC2a) (AID 2284299)
How it was run: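 Spheres of human primary neural progenitors migrate on poly-D-lysine/laminin under compound exposure at 37C, 5% CO2. The 72 h radial glia migration distance comes from brightfield images, measured manually.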

[13] = IUF_NPC2b_neuronal_migration_120hr: Leibniz Research Institute for Environmental Medicine (IUF) 120-hour Neural Progenitor Cell Migration Assay for Neuron Migration (NPC2b) (AID 2284300)
How it was run: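 0.3 mm hNPC spheres on poly-D-lysine/laminin in N2 differentiation medium exposed 120 h, half-medium refresh day 3; 7 concentrations, DMSO max 0.1%. Neuron (TUBB3) distance from sphere core by ICC imaging, normalised to radial glia migration.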

[14] = IUF_NPC3_neuronal_differentiation_120hr: Leibniz Research Institute for Environmental Medicine (IUF) 120-hour Neuronal Differentiation Assay (NPC3) (AID 2284301)
How it was run: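 Value is percent TUBB3-positive neurons among Hoechst-stained nuclei in the migration area, scored by trained CNN after 120 h differentiation. Primary hNPC spheres on poly-D-lysine/laminin, N2 medium, continuous dosing from day 0, half-refeed day 3; DMSO reference.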

[15] = IUF_NPC4_neurite_length_120hr: Leibniz Research Institute for Environmental Medicine (IUF) 120-hour Neuronal Morphology Assay for Neurite Length (NPC4) (AID 2284302)
How it was run: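 Neurite length, the mean in um across TUBB3-stained neurons, is derived by skeletonization of high-content images after 120 h differentiation. Compound exposure, 7 concentrations plus solvent control, ran from plating of hNPC spheres on poly-D-lysine/laminin, with medium half-replaced on day 3.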

[16] = IUF_NPC5_oligodendrocyte_differentiation_120hr: Leibniz Research Institute for Environmental Medicine (IUF) 120-hour Oligodendrocyte Differentiation Assay (NPC5) (AID 2284304; active = hit-call score of the fitted dose curve at least 0.9, where 1 is the maximum;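 note: primary human fetal neural progenitor spheres plated to migrate and differentiate; share of O4-positive cells among Hoechst nuclei found by CNN image analysis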)
How it was run: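 Human fetal neural progenitor spheres (0.3 mm) plated on poly-D-lysine/laminin in N2 differentiation medium and exposed for 120 h at 7 concentrations, with half-medium renewal at day 3. O4-positive cells identified by CNN, expressed as percent of Hoechst nuclei.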

[17] = IUF_NPC4_neurite_area_120hr: Leibniz Research Institute for Environmental Medicine (IUF) 120-hour Neuronal Morphology Assay for Neurite Area (NPC4) (AID 2284305; active = hit-call score of the fitted dose curve at least 0.9, where 1 is the maximum)
How it was run: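 Neurite area (pixels, nuclei excluded) of TUBB3-positive neurons from hNPC spheres differentiating 5 days under continuous exposure at 37 C, 5% CO2. High-content imaging; loss of signal versus DMSO control across 7 concentrations.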

[18] = IUF_NPC2-5_cytotoxicity_72hr: Cytotoxicity Assessment at 72 hours in the Leibniz Research Institute for Environmental Medicine (IUF) Neural Progenitor Cell Migration and Differentiation Assay for Cytotoxicity (NPC2-5) (AID 2284306; active = hit-call score of the fitted dose curve at least 0.9, where 1 is the maximum;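 note: LDH release into supernatant measured by resorufin fluorescence marking membrane damage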)
How it was run: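 Membrane-integrity cytotoxicity at 72 h, read as LDH-driven resorufin fluorescence in supernatant. hNPC spheres from fetal cortex differentiate on coated plates in N2 medium, 37C, 5% CO2; seven serial compound concentrations plus solvent control (DMSO ≤0.1%).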

[19] = IUF_NPC2-5_cytotoxicity_120hr: Cytotoxicity Assessment at 120 hours in the Leibniz Research Institute for Environmental Medicine (IUF) Neural Progenitor Cell Migration and Differentiation Assay (NPC2-5) (AID 2284307; active = hit-call score of the fitted dose curve at least 0.9, where 1 is the maximum;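 note: LDH released into supernatant as membrane damage marker via resorufin fluorescence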)
How it was run: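 Human fetal (GW 16-19) neural progenitor spheres (0.3 mm) plated on poly-D-lysine/laminin in N2 differentiation medium, exposed 120 h with half-medium renewal at day 3; 7 concentrations plus solvent control, DMSO ≤0.1%. LDH release in supernatant read by resorufin fluorescence.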

[20] = IUF_NPC2-5_cell_number_120hr: Cell Number Assessment at 120 hours in the Leibniz Research Institute for Environmental Medicine (IUF) Neural Progenitor Cell Migration and Differentiation Assay (NPC2-5) (AID 2284308);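 note: count of Hoechst-stained nuclei in migration zone around plated human neural progenitor spheres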
How it was run: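 Human fetal neural progenitor spheres (0.3 mm) plated on poly-D-lysine/laminin in N2 differentiation medium, exposed five days across 7 concentrations with half-medium refresh at day 3. Hoechst-positive nuclei counted in migration area at 120 h, relative to DMSO.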

[21] = IUF_NPC2-5_viability_120hr: Viability Assessment at 120 hours in the Leibniz Research Institute for Environmental Medicine (IUF) Neural Progenitor Cell Migration and Differentiation Assay (NPC2-5) (AID 2284312)
How it was run: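 Alamar blue resorufin fluorescence read after 5 days of differentiation, with compound present from day 0 and replenished at day 3. Primary hNPC spheres on laminin-coated plates, 37C; seven concentrations plus solvent control, fitted against DMSO.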

[22] = CCTE_Mundy_HCI_iCellGluta_NOG_NeuriteLength: CCTE's Neurite Outgrowth Assay in iCellGluta cells for Neurite Length, Mundy Lab (AID 2284318; active = hit-call score of the fitted dose curve at least 0.9, where 1 is the maximum)
How it was run: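 Automated high-content imaging of betaIII-tubulin (Alexa Fluor-488) and Hoechst-stained cells gave neurite length, normalized to the DMSO baseline.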

[23] = IUF_NPC1_cytotoxicity_72hr: Cytotoxicity Assessment at 72 hours in the Leibniz Research Institute for Environmental Medicine (IUF) Neural Progenitor Cell Proliferation Assay (NPC1) (AID 2284332; active = hit-call score of the fitted dose curve at least 0.9, where 1 is the maximum;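 note: rising LDH signal means more cytotoxicity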)
How it was run: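 Readout is fluorescence from LDH-dependent resazurin conversion, sampled from culture medium after compound contact lasting 72 h. Each well holds one 0.25-0.35 mm human progenitor sphere kept at 37C, 5% CO2 with EGF and FGF.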

[24] = CCTE_Mundy_HCI_iCellGluta_NOG_NeuronCount: CCTE's Neurite Outgrowth Assay in iCellGluta cells for Neuron Count, Mundy Lab (AID 2284340; active = hit-call score of the fitted dose curve at least 0.9, where 1 is the maximum;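 note: cells fixed about 48 h after compound addition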)
How it was run: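 Neuron count read by automated high-content imaging of Hoechst 33342 and betaIII-tubulin/Alexa Fluor-488 labelling in human iPSC glutamatergic neurons. Activity fitted relative to DMSO.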

[25] = CCTE_Mundy_HCI_iCellGluta_NOG_NeuriteCount: CCTE's Neurite Outgrowth Assay in iCellGluta cells for Neurite Count, Mundy Lab (AID 2284342; active = hit-call score of the fitted dose curve at least 0.9, where 1 is the maximum;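 note: chemical exposure about 48 hours starting 2 hours after plating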)

Measured: AC50

BrC1CC(Br)CC(Br)CC(Br)CC(Br)CC(Br)C1 (stereo not given)
active: [1] 3.61 µM | [2] 4.27 µM | [3] 3.8 µM | [4] 7.21 µM | [5] 9.27 µM | [6] 8.4 µM | [7] 4.22 µM | [8] 8.39 µM | [9] 3.43 µM | [10] 1.24 µM | [13] 3.11 µM | [14] 1.72 µM | [15] 1.04 µM | [16] 0.856 µM | [17] 1.06 µM | [19] 4.52 µM | [22] 3.77 µM | [24] 4.56 µM | [25] 4.69 µM
inactive: [11] | [12] | [18] | [20] | [21] | [23]
